Data taken from PubChem BioAssay (Tox21).
Values joined by “and” are separate entries in the source; they are usually repeats but may differ in a detail not shown here. Identical values can stand only once. Inconclusive results are not listed. Where a call stands in place of a potency, no number is given. Where a structure was tested more than once in an assay, its records may differ in their call. Active and inactive are the calls of the source. Unless noted, the call rests on the fitted dose curve.

Molecular target: Muscarinic acetylcholine receptor M1 (Homo sapiens) (UniProt P11229)
Sequence (P11229 whole entry, looked up): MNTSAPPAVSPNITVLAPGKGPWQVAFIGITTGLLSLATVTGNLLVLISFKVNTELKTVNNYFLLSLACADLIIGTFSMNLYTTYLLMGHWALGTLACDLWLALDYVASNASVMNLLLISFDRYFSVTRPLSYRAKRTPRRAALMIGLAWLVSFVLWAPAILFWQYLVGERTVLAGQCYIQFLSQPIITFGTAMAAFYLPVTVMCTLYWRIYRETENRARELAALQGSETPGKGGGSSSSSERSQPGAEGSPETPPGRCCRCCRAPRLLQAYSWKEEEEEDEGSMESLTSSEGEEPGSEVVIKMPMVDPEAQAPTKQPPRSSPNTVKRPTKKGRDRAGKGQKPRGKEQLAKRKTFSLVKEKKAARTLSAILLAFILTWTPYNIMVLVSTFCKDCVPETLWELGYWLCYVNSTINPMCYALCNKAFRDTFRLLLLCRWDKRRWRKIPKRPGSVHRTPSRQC
Test: Cholinergic receptor muscarinic 1 (CHRM1) small molecule antagonists, cell-based qHTS assay (AID 1963588); further: nearly all actives have a fitted effect of over 40% in size
Conditions: CHRM1-CHO antagonist mode, calcium flux fluorescence; series mostly up to 61.5 µM
Method in brief: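 CHRM1-CHO calcium-flux assay, antagonist mode. Cells were seeded 18 h, dye-loaded 1 h at 37 C and given compound for 5 min at RT, then acetylcholine was added at 50nM. FDSS fluorescence was read 3 min; 15 concentrations, three runs.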

Structure (SMILES)	Potency
CCCCCCCCCCCCN	inactive
CC(O)CC(C)(C)O (configuration not stated)	inactive
O=C(c1ccc(O)cc1)c1ccc(O)cc1O	inactive
CCNc1ccccc1	inactive
Nc1ccc(O)c(C(=O)O)c1	inactive
O=C1CCc2ccccc2O1	inactive
CC(=O)CCC=C(C)C	inactive
CCO[Si](CCCNC(N)=O)(OCC)OCC	inactive
C=C(C)C(=O)OCCOC(=O)C(=C)C	inactive
CC1(C)NC(=O)N(c2ccc([N+](=O)[O-])c(C(F)(F)F)c2)C1=O	inactive
O=S(=O)(O)c1ccc(O)cc1	inactive
CC(=O)Oc1c(C)c(C)c2c(c1C)CC[C@@](C)(CCC[C@H](C)CCC[C@H](C)CCCC(C)C)O2	inactive
C[N+](C)(C)CCCCCC[N+](C)(C)C	inactive
CCCCCC/C=C/CCCCCCCC(=O)O	inactive
CC(C)=CCl	inactive
C/C=C1/CC2C=CC1C2 (configuration not stated)	inactive
CC(=O)Oc1ccc(C)cc1	inactive
CC(C)=CCO	inactive
CCCCCCCC(=O)OCC(O)CO (configuration not stated)	inactive
CCCCCCCCCCCCCC(=O)O	inactive
O=[Se](O)O	inactive
CC(=O)c1nccs1	inactive
Cc1cc(C2(c3cc(C)c(O)cc3C)OS(=O)(=O)c3ccccc32)c(C)cc1O	inactive
COc1cc(C=O)ccc1O	inactive
CC(=O)Nc1ccccc1	inactive

Molecular target: Muscarinic acetylcholine receptor M1 (Homo sapiens) (UniProt P11229)
Test: Cholinergic receptor muscarinic 1 (CHRM1) small molecule agonists, cell-based qHTS assay (AID 1963589); further: nearly all actives have a fitted effect of over 35% in size; further: potency means the concentration at half of the fitted maximal effect
Conditions: CHRM1-CHO cells, agonist mode, calcium flux fluorescence; series mostly up to 76.8 µM
Method in brief: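 Human M1 in stable CHO line; 18 h plating, 1 h dye load 37 C; cpd added (agonist mode); Ca2+ fluorescence kinetic read, 1 s intervals; 15 conc, 3 runs.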

Structure (SMILES)	Potency
CCCCCCCCCCCCN	inactive and 24.5 µM (active)
CC(O)CC(C)(C)O (configuration not stated)	inactive
O=C(c1ccc(O)cc1)c1ccc(O)cc1O	inactive
CCNc1ccccc1	inactive
Nc1ccc(O)c(C(=O)O)c1	inactive
CC(=O)CCC=C(C)C	inactive
CCO[Si](CCCNC(N)=O)(OCC)OCC	inactive
C=C(C)C(=O)OCCOC(=O)C(=C)C	inactive
CC1(C)NC(=O)N(c2ccc([N+](=O)[O-])c(C(F)(F)F)c2)C1=O	inactive
O=S(=O)(O)c1ccc(O)cc1	inactive
CC1(C)NC(=O)NC1=O	inactive
C[N+](C)(C)CCCCCC[N+](C)(C)C	inactive
CCCCCC/C=C/CCCCCCCC(=O)O	inactive
CC(C)=CCl	inactive
C/C=C1/CC2C=CC1C2 (configuration not stated)	inactive
CC(=O)Oc1ccc(C)cc1	inactive
C=C(C)C(=O)OCC(CC)(COC(=O)C(=C)C)COC(=O)C(=C)C	inactive
CCCCCCCC(=O)OCC(O)CO (configuration not stated)	inactive
CCCCCCCCCCCCCC(=O)O	inactive
O=C(OCc1ccccc1)c1ccccc1	inactive
Cc1ccc(C(=O)O)o1	inactive
O=[Se](O)O	inactive
CC(=O)c1nccs1	inactive
Cc1cc(C2(c3cc(C)c(O)cc3C)OS(=O)(=O)c3ccccc32)c(C)cc1O	inactive
COc1cc(C=O)ccc1O	inactive
CC(=O)Nc1ccccc1	inactive

System: not listed separately
Test: cAMP Responsive Elements (CRE) small molecule agonists, cell-based qHTS assay (AID 1963590); further: potency means the concentration at half of the fitted maximal effect
Conditions: CRE-bla HEK293T, beta-lactamase FRET ratio, 3 h; series mostly up to 92.4 µM
Method in brief: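 HEK 293T CRE-bla, 2,000 cells/well, 18 h preincubation 37 C/5% CO2; cpds (DMSO) pinned, 3 h; LiveBLAzer B/G FRET substrate, 2 h RT.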

Structure (SMILES)	Potency
CCCCCCCCCCCCN	inactive
CC(O)CC(C)(C)O (configuration not stated)	inactive
CCNc1ccccc1	inactive
Nc1ccc(O)c(C(=O)O)c1	inactive
O=C1CCc2ccccc2O1	inactive
CC(=O)CCC=C(C)C	inactive
CCO[Si](CCCNC(N)=O)(OCC)OCC	inactive
C=C(C)C(=O)OCCOC(=O)C(=C)C	inactive
C#C[C@]1(O)CC[C@H]2[C@@H]3CCC4=Cc5oncc5C[C@]4(C)[C@H]3CC[C@@]21C	29.8 µM (active)
CC1(C)NC(=O)N(c2ccc([N+](=O)[O-])c(C(F)(F)F)c2)C1=O	inactive
O=S(=O)(O)c1ccc(O)cc1	inactive
CC(=O)Oc1c(C)c(C)c2c(c1C)CC[C@@](C)(CCC[C@H](C)CCC[C@H](C)CCCC(C)C)O2	inactive
CC1(C)NC(=O)NC1=O	inactive
C[N+](C)(C)CCCCCC[N+](C)(C)C	inactive
CCCCCC/C=C/CCCCCCCC(=O)O	inactive
CC(C)=CCl	inactive
C/C=C1/CC2C=CC1C2 (configuration not stated)	inactive
COC(=O)c1ccccc1O	inactive
CC(=O)Oc1ccc(C)cc1	inactive
CC(C)=CCO	inactive
S=c1nc[nH]c2nc[nH]c12	inactive
CC(C)(CO)CO	inactive
NC(CO)(CO)CO	inactive
N=C(N)c1ccc(OCCCCCOc2ccc(C(=N)N)cc2)cc1	inactive
Cc1ccc(C(=O)O)o1	inactive
CC(=O)c1nccs1	inactive
Cc1cc(C2(c3cc(C)c(O)cc3C)OS(=O)(=O)c3ccccc32)c(C)cc1O	inactive
CC12CCC(CC1)C(C)(C)O2	inactive
CC(=O)Nc1ccccc1	inactive

System: not listed separately
Test: cAMP Responsive Elements (CRE) small molecule antagonists, cell-based qHTS assay (AID 1963591; active means well fitted inhibition curve with a large enough effect in the signal ratio in the repeat runs, not every such curve was filed as active; the % refers to the signal ratio)
Conditions: CRE-bla HEK293T, beta-lactamase FRET ratio; series mostly up to 92.4 µM
Method in brief: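 Beta-lactamase reporter read by FRET substrate (LiveBLAzer B/G) after 2 h at room temperature. CRE-bla HEK293T cells had received compound plus 0.25 uM (final) NKH477 for 3 h at 37 °C.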

Structure (SMILES)	Potency	activity change, negative = inhibition
CC(O)CC(C)(C)O (configuration not stated)	inactive	
O=C(c1ccc(O)cc1)c1ccc(O)cc1O	inactive	
CCNc1ccccc1	inactive	
Nc1ccc(O)c(C(=O)O)c1	inactive	
O=C1CCc2ccccc2O1	inactive	
CC(=O)CCC=C(C)C	inactive	
CCO[Si](CCCNC(N)=O)(OCC)OCC	inactive	
C=C(C)C(=O)OCCOC(=O)C(=C)C	inactive	
CC1(C)NC(=O)N(c2ccc([N+](=O)[O-])c(C(F)(F)F)c2)C1=O	inactive	
O=S(=O)(O)c1ccc(O)cc1	inactive	
CC(=O)Oc1c(C)c(C)c2c(c1C)CC[C@@](C)(CCC[C@H](C)CCC[C@H](C)CCCC(C)C)O2	inactive	
CC1(C)NC(=O)NC1=O	inactive	
C[N+](C)(C)CCCCCC[N+](C)(C)C	inactive	
CC(C)=CCl	inactive	
C/C=C1/CC2C=CC1C2 (configuration not stated)	inactive	
COC(=O)c1ccccc1O	inactive	

Structure (SMILES)	Potency	activity change, negative = inhibition
CC(=O)Oc1ccc(C)cc1	inactive	
CC(C)=CCO	inactive	
Cc1ccc(C)c(OCCCC(C)(C)C(=O)O)c1	inactive	
S=c1nc[nH]c2nc[nH]c12	inactive	
CC(C)(CO)CO	inactive	
NC(CO)(CO)CO	inactive	
N=C(N)c1ccc(OCCCCCOc2ccc(C(=N)N)cc2)cc1	inactive	
CCCCCCCC(=O)OCC(O)CO (configuration not stated)	inactive	
CCCCCCCCCCCCCC(=O)O	inactive	
O=C(OCc1ccccc1)c1ccccc1	inactive	
Cc1ccc(C(=O)O)o1	inactive	
O=[Se](O)O		2.98% [at 18.9 µM] (inactive)
CC(=O)c1nccs1	inactive	
Cc1cc(C2(c3cc(C)c(O)cc3C)OS(=O)(=O)c3ccccc32)c(C)cc1O	inactive	
CC12CCC(CC1)C(C)(C)O2	inactive	
CC(=O)Nc1ccccc1	inactive	
